From the supplement of paper PMC6555819

test system: VDR:RXRa (NR concentration 270 nM, RXRa partner concentration 90 nM); assay: PBM binding z-score (relative to random genomic background probes); higher = stronger binding; sequences stand for … in GC…GCGATTGACAGCGTAGAATGAAGG
Protocol: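 Protein-binding microarray (Agilent 4x180K custom design, double-stranded 60-nt probes: 5' GC cap, 34-nt variable region, 24-nt constant primer region; full probe sequence given). Purified or IVT nuclear receptor:RXRα heterodimers (3:1 NR:RXRα, mostly 270:90 nM) or homodimers were incubated for 1 h in PBS with 2% milk and no ligand, then detected with Alexa488 antibodies. Fluorescence from o1-orientation probes (~5 replicates averaged) was converted to z-scores against 500 random hg19 background probes. Variable regions are seed direct-repeat (DR0–DR5) sites, all their single-nucleotide variants and half-site ablations.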

Sequence	PBM binding z-score
CCGACTGGGGCATAAGGTTACTATAAGCCAGCCC	0.306
TAGCCTACGTCATTCAGGGGCCAGTATAGAAAGC	-0.219
TAGCCTAGGTCATGGGCCAGTCTACCACGCGAAC	1.82
CGAACGAGGGCGTGAGTTGATAGCAAATGCCGAT	0.224
TTACCATGGTGAAGGTCGTTGATCCCTCTGTAGA	0.949
GCAGACAGGTGAAACGCAGGTCACTCAGGGTGGC	2.28
CCGACTGGGGCATGGTTACCATAACGCACAGCCA	-0.609
ATCTCTAGGTAACCAAGTTCAGTGGATGCCGAAC	4.04
CCTATTAGTTGACAATAAGGGCAACCGAAGCTCG	1.09
CCTCGGAGTACAACAGGAGGTCAGAGCTGCCAGA	2.09
TAGGCTAGGTCATGGGCCAGTATACCACGCGAAC	1.98
TCTTGTAGATCAAGCATGTTAAGAAAGCCTGAGT	0.348
TGAACGAGGTTATAAGATCAGGGAACGTTGCAAA	0.923
AGAAGGAGGTTAAGATCAGGGAAACAGAATACAT	0.978
TCGAGTAGGTTAGTCGCGGCATTCAGCCAACATA	-0.415
CAAACTAGGTCACTGGAAGGTCAAAGTCCGCATG	5.33
AGAATGAGGTTATACGTAGATCAGGGAAGAAAGT	1.52
TCATATAGGTAAACAGGTGAAAGTCCGTAAGTTA	1.27
TCTATTTGGTCACGGAGGTCACACACGACGGGTA	5.87
CGAACTAGGTCATTGACAGGACAGTGAATAGTAA	2.2

Sequence	PBM binding z-score
CAAACTAGGTCATTGACAGGACAGTGAATAGTAA	2.42
CAAGCTAGGTCACGAAAGGTCAAAGTCGAATGAC	6.88
CCGACTGCGGCAAGGTTACCATAACGCACAGCCA	0.302
ACAGACAGGTGCTGAAGGTAACTCAGGCTATCAT	-0.264
CGTCCAAGCTCAGAGAGGTCAGTGAATGCCGAGT	2.2
AGAATGAGGTTATTAAGATCCGGGAATTGCGGTC	1.08
ACACCAAGGTGATCGTGAGGTCGTTGATACTAAC	3.21
TCATATAGGTAATACATGTGAAAGTCGGCATCTA	1.07
TAGCCTAGGTCATGGGACAGTATACCACGCGAAC	2.17
ATATGTGGGTTACATCCGGGTCATTCAGGCTATG	4.41
GAGACTGGGGCATCAGCAGGTTACCATAACTTAA	0.317
CGTCAAAGTTCAACTAAGCTAACGTAAAGCACGC	4.35
GATACAGGGTCACGGCCAGAGTACGCGTATTGAT	5.4
CCTACTGGGCCATCAGCTCATTGATATCAACGTT	-0.619
CCGACTGAGGCATAAGGTTACCATAAGCCAGCCC	0.114
TATACAGGGTCAAGGGCCAGAGTACGAATGTCGA	4.43
TCTGCTAGGTCAGTTCGTCAGCTAACGAGCTGCC	0.144
ACTATTAGTTGACTTAGGGCAACAGATACGACGC	0.323
TCGAGTAGGTTAGTAGGGGCATTCAGCCAACATA	3.1
AACACAGGGTCATCGTAGGCCAGAGTACGCACAG	5.15
